# Measured values taken from the supplement of paper PMC8728848.
# This excerpt belongs to a sample that is enriched for the strongest signals.
# B1: Gal 4 (Mus musculus), P56470 (protein)
# chain: MAYVPAPGYQPTYNPTLPYYQPIPGGLNVGMSVYIQGVASEHMKRFFVNFVVGQDPGSDVAFHFNPRFDGWDKVVFNTLQGGKWGSEERKRSMPFKKGAAFELVFIVLAEHYKVVVNGNPFYEYGHRLPLQMVTHLQVDGDLQLQSINFIGGQPLRPQGPPMMPPYPGPGHCHQQLNSLPTMEGPPTFNPPVPYFGRLQGGLTARRTIIIKGYVPPTGKSFAINFKVGSSGDIALHINPRMGNGTVVRNSLLNGSWGSEEKKITHNPFGPGQFFDLSIRCGLDRFKVYANGQHLFDFAHRLSAFQRVDTLEIQGDVTLSYVQI
# Columns and labels:
# Test in all cases: glycan array binding signal (z-score within array); higher = stronger binding
# Conditions in all cases: glycan notation: IUPAC condensed, linker removed
# [1] = molecular target: GalNAc(b1-3)GlcNAc
# In short: (§1)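 The binding signal is a Z-score computed within each array and averaged over linkers. Arrays of the same protein sequence at different concentrations or buffers were also averaged together. Data originate from 3228 arrays in the Consortium for Functional Glycomics database, kept only where the protein sequence was available.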
# [2] = molecular target: Glc(a1-4)Glc
# In short: as §1
# [3] = molecular target: GlcA(b1-3)Gal
# In short: as §1
# [4] = molecular target: GlcNAc(b1-2)Man(a1-3)[GlcNAc(b1-4)][GlcNAc(b1-2)Man(a1-6)]Man(b1-4)GlcNAc(b1-4)[Fuc(a1-6)]GlcNAc
# In short: as §1
# [5] = molecular target: GlcNAc(b1-2)[GlcNAc(b1-4)]Man(a1-3)[GlcNAc(b1-4)][GlcNAc(b1-2)[GlcNAc(b1-6)]Man(a1-6)]Man(b1-4)GlcNAc(b1-4)GlcNAc
# In short: as §1
# [6] = molecular target: GlcNAc(b1-3)Gal(b1-4)GlcNAc(b1-3)Gal(b1-4)GlcNAc(b1-3)Gal(b1-4)GlcNAc(b1-2)[GlcNAc(b1-3)Gal(b1-4)GlcNAc(b1-3)Gal(b1-4)GlcNAc(b1-3)Gal(b1-4)GlcNAc(b1-6)]Man(a1-6)[GlcNAc(b1-3)Gal(b1-4)GlcNAc(b1-3)Gal(b1-4)GlcNAc(b1-3)Gal(b1-4)GlcNAc(b1-2)Man(a1-3)]Man(b1-4)GlcNAc(b1-4)[Fuc(a1-6)]GlcNAc
# In short: as §1
# [7] = molecular target: GlcNAc(b1-3)Gal(b1-4)GlcNAc(b1-3)[GlcNAc(b1-3)Gal(b1-4)GlcNAc(b1-3)]GalNAc
# In short: as §1
# [8] = molecular target: GlcNAc(b1-3)Gal(b1-4)GlcNAc(b1-6)[Gal(b1-3)]GalNAc
# In short: as §1
# [9] = molecular target: GlcNAc(b1-3)Man
# In short: as §1
# [10] = molecular target: GlcNAc(b1-4)GlcNAc(b1-4)GlcNAc
# In short: as §1
# [11] = molecular target: Kdn(a2-6)Gal(b1-4)GlcNAc
# In short: as §1
# [12] = molecular target: Neu5Ac(a2-3)Gal(b1-3)GlcNAc(b1-3)Gal(b1-3)GlcNAc
# In short: as §1
# [13] = molecular target: Neu5Ac(a2-3)Gal(b1-3)GlcNAc(b1-3)Gal(b1-4)GlcNAc
# In short: as §1
# [14] = molecular target: Neu5Ac(a2-3)Gal(b1-3)[Fuc(a1-4)]GlcNAc(b1-3)Gal(b1-4)[Fuc(a1-3)]GlcNAc
# In short: as §1
# [15] = molecular target: Neu5Ac(a2-3)Gal(b1-4)GlcNAc(b1-2)[Neu5Ac(a2-3)Gal(b1-4)GlcNAc(b1-6)]Man(a1-6)[Neu5Ac(a2-3)Gal(b1-4)GlcNAc(b1-2)Man(a1-3)]Man(b1-4)GlcNAc(b1-4)GlcNAc
# In short: as §1
# [16] = molecular target: Neu5Ac(a2-3)Gal(b1-4)GlcNAc(b1-2)[Neu5Ac(a2-3)Gal(b1-4)GlcNAc(b1-6)]Man(a1-6)[Neu5Ac(a2-3)Gal(b1-4)GlcNAc(b1-2)Man(a1-3)][GlcNAc(b1-4)]Man(b1-4)GlcNAc(b1-4)GlcNAc
# In short: as §1
# [17] = molecular target: Neu5Ac(a2-3)Gal(b1-4)GlcNAc(b1-3)Gal(b1-4)GlcNAc(b1-3)Gal(b1-4)GlcNAc
# In short: as §1
# [18] = molecular target: Neu5Ac(a2-3)Gal(b1-4)GlcNAc(b1-6)GalNAc
# In short: as §1
# [19] = molecular target: Neu5Ac(a2-3)Gal(b1-4)GlcNAc(b1-6)[Gal(b1-3)]GalNAc
# In short: as §1
# [20] = molecular target: Neu5Ac(a2-6)Gal(b1-4)GlcNAc(b1-2)Man(a1-3)[Neu5Ac(a2-6)Gal(b1-4)GlcNAc(b1-2)Man(a1-6)]Man(b1-4)GlcNAc(b1-4)GlcNAc
# In short: as §1
# [21] = molecular target: Neu5Ac(a2-6)Gal(b1-4)GlcNAc(b1-2)Man(a1-6)[Gal(b1-4)GlcNAc(b1-2)Man(a1-3)]Man(b1-4)GlcNAc(b1-4)GlcNAc
# In short: as §1
# [22] = molecular target: Neu5Ac(a2-6)Gal(b1-4)GlcNAc(b1-3)Gal(b1-4)GlcNAc(b1-3)Gal(b1-4)GlcNAc(b1-2)Man(a1-3)[Neu5Ac(a2-6)Gal(b1-4)GlcNAc(b1-3)Gal(b1-4)GlcNAc(b1-3)Gal(b1-4)GlcNAc(b1-2)Man(a1-6)]GalNAc
# In short: as §1
# [23] = molecular target: Neu5Ac(a2-6)Gal(b1-4)GlcNAc(b1-6)[Gal(b1-3)GlcNAc(b1-3)]Gal(b1-4)Glc
# In short: as §1
# [24] = molecular target: Neu5Ac(a2-6)GalNAc(b1-4)GlcNAc6S
# In short: as §1
# [25] = molecular target: Neu5Ac(a2-8)Neu5Ac(a2-3)Gal(b1-3)GalNAc(b1-4)[Neu5Ac(a2-3)]Gal(b1-4)Glc
# In short: as §1
# [26] = molecular target: Neu5Ac(a2-8)Neu5Ac(a2-8)Neu5Ac(a2-3)[GalNAc(b1-4)]Gal(b1-4)Glc
# In short: as §1
# [27] = molecular target: Neu5Ac9Ac(a2-6)Gal(b1-4)GlcNAc
# In short: as §1
# [28] = molecular target: Neu5Gc(a2-6)Gal(b1-4)GlcNAc
# In short: as §1
# [29] = molecular target: Neu5Gc(a2-8)Neu5Gc(a2-3)Gal(b1-4)GlcNAc(b1-3)Gal(b1-4)GlcNAc
# In short: as §1
binder,measurement,setting,value
B1,glycan array binding signal (z-score),[1],-0.272
same,glycan array binding signal (z-score),[2],-0.244
same,glycan array binding signal (z-score),[3],-0.24
same,glycan array binding signal (z-score),[4],-0.278
same,glycan array binding signal (z-score),[5],-0.23
same,glycan array binding signal (z-score),[6],-0.244
same,glycan array binding signal (z-score),[7],-0.255
same,glycan array binding signal (z-score),[8],-0.174
same,glycan array binding signal (z-score),[9],-0.218
same,glycan array binding signal (z-score),[10],-0.23
same,glycan array binding signal (z-score),[11],-0.242
same,glycan array binding signal (z-score),[12],0.107
same,glycan array binding signal (z-score),[13],-0.205
same,glycan array binding signal (z-score),[14],-0.234
same,glycan array binding signal (z-score),[15],-0.196
same,glycan array binding signal (z-score),[16],-0.338
same,glycan array binding signal (z-score),[17],-0.231
same,glycan array binding signal (z-score),[18],-0.314
same,glycan array binding signal (z-score),[19],-0.228
same,glycan array binding signal (z-score),[20],-0.226
same,glycan array binding signal (z-score),[21],-0.196
same,glycan array binding signal (z-score),[22],-0.294
same,glycan array binding signal (z-score),[23],-0.295
same,glycan array binding signal (z-score),[24],-0.293
same,glycan array binding signal (z-score),[25],-0.247
same,glycan array binding signal (z-score),[26],-0.227
same,glycan array binding signal (z-score),[27],-0.232
same,glycan array binding signal (z-score),[28],-0.231
same,glycan array binding signal (z-score),[29],-0.309
